Measurements reported in the supplement of paper PMC5940239.

Key:
[1] = tested on: Madurella mycetomatis MM55; conditions: 7 days
[2] = tested on: Madurella mycetomatis MM55; assay: IC90; higher = less potent; conditions: 7 days
[3] = tested on: Madurella mycetomatis MM55; assay: percent growth relative to solvent control; higher = less inhibition, active = 20 or less; conditions: 100 µM; 7 days

| Structure (SMILES) | IC50 [1] | IC90 [2] | percent growth [3] |
| --- | --- | --- | --- |
| N=C(N)c1ccc(-c2cc(-c3ccccc3)on2)cc1 | 52.1 µM | 90.2 µM | -0.237% (active) |
| CN1CCN(c2nccc3[nH]c(-c4cccc(F)c4)cc23)CC1 | 50.5 µM | 93 µM | 3.26% (active) |
| c1ccc(Oc2ccc(-c3cc(N4CCOCC4)[nH]n3)cc2)cc1 | 56.9 µM | 95.2 µM | 5.11% (active) |
| COc1cc(CN2CCC3(C=Cc4ccccc43)CC2)cc2c1OCO2 | 28 µM | 91.5 µM | 4.12% (active) |
| CN1CCC(c2cc(-c3ccncc3)c(-c3ccc(F)cc3)[nH]2)CC1 | 56.4 µM | 91.6 µM | 1.72% (active) |
| Cc1ccc2nc(Cl)c(CNCc3cccs3)cc2c1 | 37.5 µM | 54.5 µM | -0.463% (active) |
| Cc1ccc(-c2nc(CN(Cc3ccccn3)C(C)C)cs2)o1 | 53.9 µM | 90 µM | 0.31% (active) |
| N=C(N)Nc1ccc(-c2ccc(-c3ccc(NC(=N)N)cc3Cl)o2)c(Cl)c1 | 11.4 µM | 17.8 µM | -6.7% (active) |
| CCOc1ccc(-c2nc(CNCCc3ccc(F)cc3)cs2)cc1 | 10.4 µM | 19.6 µM | 3.57% (active) |
| O=C(c1ccc(NCCO)cc1)C1C[C@H]1c1ccc(Cl)cc1 (stereo not given in full) | 12.2 µM | 38 µM | 4.06% (active) |
| CCCc1ccc(S(=O)(=O)Nc2ccc(CN3CCN(CC4CC4)CC3)cc2)cc1 | 63.1 µM | 91.8 µM | -0.983% (active) |
| CC1=Nc2ccc(Cl)cc2C(O)(c2ccc(C)cc2)N1CCN1CCCCC1 (stereo not given) | 49.3 µM | 92.3 µM | 2.85% (active) |
| Cc1cnc(N2CCN[C@@H](Cc3ccccc3)C2)nc1Oc1ccc(-n2ccnc2)cc1 | 10.7 µM | 20.8 µM | 3.67% (active) |
| C[C@H](c1ccc2c(c1)CCCC2)N(C)c1ncc2c(N)nc(N)nc2n1 | 63.7 µM | 91 µM | -2.94% (active) |
| COc1ccc(OC)c(NCc2ccc3nc(N)nc(N)c3c2Cl)c1 | 2.3 µM | 4.7 µM | -0.467% (active) |
| Clc1ccc(Cl)c(CO[C@H]2CCCC[C@@H]2n2ccnc2)c1 | 14.2 µM | 67.5 µM | 1.03% (active) |
| O=C([C@@H](c1ccc(Cl)cc1)c1cccnc1)N1CCN(c2ccc(C(F)(F)F)cc2)CC1 | 1.35 µM | 3.4 µM | 4.17% (active) |
| COc1ccc(-c2cnc3ccc(N4CCCC4)nn23)cc1OC | 64 µM | 92.7 µM | 0.205% (active) |
| c1ccc(C[C@@H]2CN(c3nccc(Oc4ccc(-n5ccnc5)cc4)n3)CCN2)cc1 | 58.9 µM | 91.2 µM | -0.802% (active) |
| Cc1nc(-c2ccccn2)nc(N(C)CCc2ccccc2)c1Cl | 9.25 µM | 17.8 µM | 2.82% (active) |
| O=C(C1CCN(c2cc(-n3cccc3)ncn2)CC1)N1CCc2ccccc2C1 | 62.1 µM | 91.5 µM | 3.17% (active) |
| CN1CCCC1CCO[C@](C)(c1ccccc1)c1ccc(Cl)cc1 (stereo not given in full) | 9.85 µM | 18.3 µM | -0.386% (active) |

| Structure (SMILES) | IC50 [1] | IC90 [2] | percent growth [3] |
| --- | --- | --- | --- |
| CCOC(=O)c1c(NC(=O)c2c(F)c(F)c(F)c(F)c2F)sc(C(N)=O)c1C | 60.5 µM | 92.8 µM | 1.26% (active) |
| O=C(Nc1ccccc1)c1ccc(-c2cc3ccncc3cc2OC2CCNCC2)s1 | 54.3 µM | 87.4 µM | -5% (active) |
| Nc1nccc2ccc(-c3ccc4nccn4c3)cc12 | 53.9 µM | 89.2 µM | -2.88% (active) |
| COc1ccc2nc(C)cc(OCC(=O)Nc3ccccc3OC)c2c1 |  |  | 72.5% (inactive) |
| Cc1ccc2c(c1C)NC(=O)C21NN=C(c2ccccc2)S1 (stereo not given) | 37.9 µM | 61.2 µM | 4.4% (active) |
| O=C(NC1CC1)c1ccc(N2CCC(Cc3ccccc3)CC2)nc1 |  |  | 104% (inactive) |
| COc1ccc(CCN2CCC(NCc3cccc(N(C)C)c3)CC2)cc1 | 24.5 µM | 51.7 µM | -0.197% (active) |
| CCc1ccccc1-n1c(C)cn2c3c(=O)n(C(C(=O)OC)C(C)C)c(=O)n(C)c3nc12 (stereo not given) |  |  | 79.9% (inactive) |
| COc1cccc(-c2cc3c(Nc4cccnc4)nccc3[nH]2)c1 | 51.8 µM | 92.5 µM | 2.45% (active) |
| c1cc(C2=NCCN2)cc(-c2cc(-c3ccc(C4=NCCN4)cc3)no2)c1 |  |  | 73.8% (inactive) |
| c1coc(CNc2nc(N3CCCCC3)nc3ccccc23)c1 | 10.2 µM | 15.5 µM | 1.16% (active) |
| FC(F)(F)c1cnc(Sc2nnc(-c3ccncc3)o2)c(Cl)c1 |  |  | 82.4% (inactive) |
| Nc1nc2ccc(-c3cncc(Oc4ccc(F)cc4)c3)cc2[nH]1 | 40.7 µM | 85.8 µM | -2.72% (active) |
| NC(CC(=O)c1ccc(Cl)cc1Cl)C(Cl)(Cl)Cl (stereo not given) | 58.1 µM | 95 µM | 5.11% (active) |
| CC(=O)NC[C@@H]1CN(c2ccc(N3CCOCC3)c(F)c2)C(=O)O1 |  |  | 107% (inactive) |
| O=C(C1CCCCC1)N1CC(=O)N2CCc3ccccc3C2C1 (stereo not given) |  |  | 92.7% (inactive) |
| O=C(Nc1ccc(F)c(-c2nc3cc(-c4ccccc4)cnc3[nH]2)c1)N1CCCC1 |  |  | 95.8% (inactive) |
| O=C(OCc1ccccc1)N1CCC(c2cc(-c3ccncc3)c(-c3ccc(F)cc3)[nH]2)CC1 |  |  | 117% (inactive) |
| O=C(Nc1nc(-c2ccccn2)cs1)C1CC1c1ccccc1F (stereo not given) |  |  | 46.7% (inactive) |
| O=C1N(Cc2cc3ccccc3s2)CC2CN(Cc3ccccc3)CCN12 (stereo not given) | 57.6 µM | 91.8 µM | 0.636% (active) |
| Cc1nnc(NCc2cccc(Cl)c2)c2ccccc12 | 29.1 µM | 62.8 µM | -0.336% (active) |
| O=C(NC1CCN(c2ccnc3ccccc23)C1)c1cccc(C(F)(F)F)c1 (stereo not given) | 61.6 µM | 94.8 µM | 3.94% (active) |

| Structure (SMILES) | IC50 [1] | IC90 [2] | percent growth [3] |
| --- | --- | --- | --- |
| C[C@]1(O)C[C@@H](c2nc(-c3ccc4ccc(-c5ccccc5)nc4c3)c3c(N)nccn32)C1 |  |  | 133% (inactive) |
| Cc1ccccc1CN1CCC(O)(c2ccc(Cl)c(C(F)(F)F)c2)CC1 | 35.5 µM | 56.3 µM | 1.71% (active) |
| Cc1nc(-c2cccc(NCc3ccccc3)c2)[nH]c1C | 64 µM | 93.6 µM | 1.75% (active) |
| CC(=O)Nc1ccc(-c2noc(CC3CCCN(Cc4cccc(F)c4C)C3)n2)cc1 (stereo not given) | 66.2 µM | 94.5 µM | 1.89% (active) |
| c1cncc(NCc2ccc(-c3cc4ccncc4cc3OC3CCNCC3)s2)c1 | 53.9 µM | 88.5 µM | -3.08% (active) |
| CC(c1cc(Cl)cc(Cl)c1)N(C)c1ncc2c(N)nc(N)nc2n1 (stereo not given) | 46.5 µM | 90.7 µM | 5.31% (active) |
| COc1ccc(Nc2ccccc2NC(=O)c2ccc(O)nc2)cc1 |  |  | 85.8% (inactive) |
| Cc1cc(C(=O)Nc2cnn(Cc3ccc(Cl)cc3Cl)c2)no1 |  |  | 121% (inactive) |
| CN(C)CCNC(=O)N1CCCN(c2ncnc3cc(-c4ccccc4)sc23)CC1 |  |  | 64.5% (inactive) |
| CC1=NN(c2nc3ccccc3s2)C(=O)C1Cc1cccc2ccccc12 (stereo not given) | 62.1 µM | 93 µM | 1.31% (active) |
| COC(=O)Nc1nc2cc(C(=O)c3ccccc3)ccc2[nH]1 |  |  | 111% (inactive) |
| NCC(c1cccs1)S(=O)(=O)c1ccccc1 (stereo not given) | 53.9 µM | 91.8 µM | 1.47% (active) |
| C[C@@H]1[C@H](O)[C@@H](C)/C=C/C=C/C=C/C=C/C=C/C=C/C=C/[C@H](O[C@@H]2O[C@H](C)[C@@H](O)[C@H](N)[C@@H]2O)C[C@@H]2O[C@](O)(C[C@@H](O)C[C@@H](O)[C@H](O)CC[C@@H](O)C[C@@H](O)CC(=O)O[C@H]1C)C[C@H](O)[C@H]2C(=O)O | 9.7 µM | 20.1 µM | 7.03% (active) |
| COc1cccc(-n2nnnc2S(=O)(=O)Cc2ccccc2)c1 | 45.7 µM | 90 µM | 1.14% (active) |
| Cc1ccc2nc(C)c(-c3ccn(Cc4ccccc4)n3)n2c1 | 39.8 µM | 90.8 µM | 2.95% (active) |
| c1ccc(-c2cc(N3CCCCC3)c3ccccc3n2)nc1 | 60 µM | 92.4 µM | 0.766% (active) |
| c1csc(-c2cnc3sc(NCC4CCOCC4)nn23)c1 | 62.6 µM | 95.5 µM | 4.52% (active) |
| CC[P](CC)(CC)=[Au][S][C@H]1O[C@@H](COC(C)=O)[C@H](OC(C)=O)[C@@H](OC(C)=O)[C@@H]1OC(C)=O | 17.1 µM | 45.8 µM | 3.51% (active) |
| NS(=O)(=O)c1cccc(-c2ccc3ncc(N4CCOCC4)nc3c2)c1 |  |  | 106% (inactive) |
| CN1CCN(c2cc(-c3ccc(F)cc3)nc(-c3ccncc3)n2)CC1 | 37.1 µM | 91.2 µM | 2.98% (active) |
